Sampled rows, rich in hits. Any-hit rate of the full collection: about 17%.
TDP1 cell CPT = qHTS for Inhibitors of human tyrosyl-DNA phosphodiesterase 1 (TDP1): qHTS in cells in presence of CPT; 420,000 tested, 12% active; AID 686979, 2013; chicken DT40 Tdp1-/-;hTDP1 cells + 20 nM CPT, ATP luminescence, 48 h; Potency, µM (doses to about 46.2 µM), most hits filed as inhibitors; note: nearly all actives have a fitted effect of over 55% in size
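Chicken DT40 Tdp1-/- cells stably complemented with human TDP1 were seeded at 400 cells/well in medium containing 20 nM camptothecin, exposed to pin-transferred compounds, and grown at 37 °C for at least 48 hr. Viability was read as ATP luminescence.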
DT40 TDP1 no CPT = qHTS for Inhibitors of human tyrosyl-DNA phosphodiesterase 1 (TDP1): qHTS in cells in absence of CPT; Potency, µM (top dose mostly 46.2 µM), most hits filed as inhibitors; AID 686978, 2013; DT40 Tdp1-/- hTDP1 cells, no CPT, ATP luminescence, 48 h; 420,000 tested, 15% active; note: nearly all actives have a fitted effect of over 55% in size
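Compound effects on proliferation are scored in DT40 Tdp1-/-;hTDP1 cells in the absence of CPT. ATP levels (CellTiter-Glo luminescence) are recorded after a ≥48 hr, 37 °C incubation.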
TGFb inhibitor = qHTS for Inhibitors of TGF-b; HepG2 CAGA-GFP TGF-b/SMAD3 reporter, GFP fluorescence, 18 h; TGF-beta stimulated, 500 pg/mL final; Potency, µM (series often up to 46.1 µM), most hits filed as inhibitors; 410,000 tested, 1.2% active; note: nearly all actives have a fitted effect of over 65% in size
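Inhibition of TGF-beta-driven CAGA-GFP reporter expression in HEPG2 cells is measured by cellular GFP fluorescence after 18 h stimulation with 500 pg/mL recombinant TGF-beta in 1% FBS medium at 37 degrees C.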
HepG2 viability = qHTS for Inhibitors of TGF-b: Cytotox Counterscreen; HepG2 CAGA-GFP viability, ATP luminescence, 18 h; Potency, µM (top dose mostly 46.1 µM), hits mostly cytotoxic; 410,000 tested, 0.76% active
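HepG2 CAGA-GFP cells (1000/well, DMEM with 1% FBS) received compound, then TGF-beta at 500 pg/mL final, and were incubated 18 hours at 37 degrees C. Viability was read by CellTiter-Glo luminescence. Media-only wells were set as complete cell-killing and DMSO as no toxicity.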
ATXN2 expr inh = Primary qHTS for Inhibitors of ATXN expression; HEK-293 ATXN2-luciferase reporter, luminescence, 24 h; Potency, µM (top dose mostly 57 µM), actives largely listed as inhibitors; 360,000 tested, 0.72% active; note: nearly all actives have a fitted effect of over 55% in size
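qHTS (up to 57 uM final) was run with 24 h compound exposure of reporter cells at 37 °C. Each well was multiplexed: SteadyGlo luminescence measured ATXN2-luciferase expression after a fluorogenic Gly-Phe-AFC viability readout (25 uM final).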
ATXN viability = Viability Counterscreen for Primary qHTS for Inhibitors of ATXN expression; S2 cells (HEK-293 line with an ATXN2-luciferase reporter) viability, CellTiter-Fluor protease fluorescence, 24 h; Potency, µM (titrated, usually from 56.7 µM), most hits filed as cytotoxic; 400,000 tested, 0.49% active; AID 651635, 2014; note: nearly all actives have a fitted effect of over 40% in size
A number is an active result; n = inactive; u = inconclusive; x = no result shown; [ ] = remark or other dose. Calls come from the whole dose curve; as a rule, active = well fitted curve in the direction sought with a large enough effect; inconclusive = small, poorly fitted or top-dose-only effect, or another doubt; inactive = no such curve, though single readings can be large; an effect the other way counts as inactive or inconclusive.

SMILES | TDP1 cell CPT | DT40 TDP1 no CPT | TGFb inhibitor | HepG2 viability | ATXN2 expr inh | ATXN viability
COCCNc1c(-c2ccc(O)cc2)nc2ccc(Cl)cn12 | 33µM | n | n | n | n | n
O=C(c1ccc2c(=O)n3c(nc2c1)CCC3)N1CCN(S(=O)(=O)c2ccccc2Br)CC1 | n | n | n | n | x | n
c1ccc2c(c1)CCc1ccccc1C2=C1CCNCC1 | 14.6µM | 13µM | n | n | n | n
COc1ccc(NC(=O)CSc2nc(C)cs2)cc1OC | n | n | n | n | n | n
Cc1c(C#N)c(NC(=O)COC(=O)c2cc(Cl)c3c(c2)OCCCO3)n(Cc2ccco2)c1C | u | n | n | n | x | x
COc1ccc(NC(=O)CSc2nc(-c3ccc(OC)cc3)[nH]c2-c2ccc(F)cc2)cc1 | n | n | n | n | n | n
COc1ccc(CNC(=O)CN2C(=O)CSc3ccc(S(=O)(=O)N4CCCC4)cc32)cc1 | n | u | n | n | x | x
COc1ccc(S(=O)(=O)N(CC(=O)NCCc2ccccc2)c2ccc(Cl)cc2)cc1 | n | n | n | n | n | n
COc1ccc2[nH]cc(CCNc3ncnc4ccc(-c5ccccc5C#N)cc34)c2c1 | u | 18.4µM | x | x | x | x
c1ccc2c(c1)oc1c(-c3cccc4nccn34)cccc12 | 13µM | u | u | n | n | u
O=C(COC(=O)/C=C/c1ccc([N+](=O)[O-])cc1)Nc1ccc2[nH]c(=O)[nH]c2c1 | n | n | n | n | n | n
CCOC(=O)c1ccccc1NC(=O)CSc1ccc(-c2sc(C)nc2C)nn1 | 15µM | 12µM | n | n | x | x
CC1C(=O)N2CCCc3cc(NC(=O)C(=O)NCCCc4ccccc4)cc1c32 (stereo not given) | u | u | n | n | n | n
CCCCCOc1ccc(Br)cc1CSC(=N)N | 5.2µM | 2.3µM | u | n | x | x
COc1cccc2[nH]c(C(=O)NCc3ccccc3)cc12 | n | n | n | n | n | n
Cc1nc(N2CCN(C(=O)c3ccco3)CC2)[nH]c(=O)c1C | n | n | n | n | n | n
O=C1CC(N2CCC(O)(c3ccc(Cl)cc3)CC2)C(=O)N1Cc1ccc(N2CCCC2=O)cc1 (stereo not given) | u | 15µM | n | n | n | n
N#CC(=Cc1ccnc2ccccc12)c1ccccc1 | u | 21µM | n | n | x | n
O=C(O)CCCCCn1c(SCc2cc(=O)n3ccccc3n2)nc2ccsc2c1=O | u | u | n | n | n | n
O=C1c2ccccc2C(=O)N1CCc1ccccn1 | u | n | n | n | n | n
Cc1cc(C(=O)N2CCOCC2)n(-c2ccccc2)n1 | n | n | n | n | n | n
COc1ccc(CNc2ccc(N3CCN(C(C)=O)CC3)cc2)cc1OC | x | x | n | n | n | u
COc1cc(/C=C(\C#N)C(=O)NCC2CCCO2)ccc1OCCC(C)C (stereo not given) | 21µM | 16µM | n | n | n | n
Nc1ccccc1/C=C/c1ccnc2ccccc12 | 5µM | 3.2µM | n | n | x | x
Cc1ccc(S(=O)(=O)C(CNC(=O)C(=O)NCCc2ccc(F)cc2)c2cccs2)cc1 (stereo not given) | u | 16.4µM | n | n | n | n
SMILES | TDP1 cell CPT | DT40 TDP1 no CPT | TGFb inhibitor | HepG2 viability | ATXN2 expr inh | ATXN viability
CCC(C(=O)Nc1ccc([N+](=O)[O-])cn1)c1ccccc1 (stereo not given) | n | u | n | n | n | n
CSc1ccc(CCNC(=O)CCCn2c(=O)c3cccn3c3ccccc32)cc1 | u | 18µM | n | n | x | x
COc1ccc(S(=O)(=O)N2CCC[C@H]2C(=O)N2CCC[C@H]2C(=O)NCc2ccc(F)cc2F)cc1C | u | 18µM | x | x | u | 25µM
Cc1ccc(S(=O)(=O)C(CNC(=O)c2ccccc2F)c2cccs2)cc1 (stereo not given) | u | 14.6µM | n | n | n | n
COc1cc(-c2cc(C)c3c(OC)ccc(OC)c3n2)cc2c1OCCN(C(=O)CCn1ccc(C)n1)C2 | n[9.04 µM] | u | x | x | x | u
Cc1cccc(OCCSc2nnc(-c3ccoc3C)n2C)c1 | 23.1µM | 20.6µM | n | n | n | n
CS(=O)(=O)c1ccc(C(=O)OCC(=O)NCC2CCCO2)cc1[N+](=O)[O-] (stereo not given) | 10µM | 7.9µM | u | n | x | x
COc1ccc(-n2nc(C(=O)N3CCN(c4cccc(C)c4)C(C)C3)c3c4ccccc4n(C)c3c2=O)cc1 (stereo not given) | n | u | n | n | n | n
CN(C)CC/C=C1/c2ccc(F)cc2Sc2ccc(Cl)cc21 | u | 16µM | u | 16µM | u | u
O=[N+]([O-])c1ccc(Nc2ccc(F)cc2)nc1 | u | u | u | n | n | n
CC(=O)/C(C#N)=C1\NC(=O)C(Cc2ccccc2)S1 (stereo not given) | u | u | n | n | n | n
Cn1cnnc1SCCCN1C(=O)c2cccc3cccc(c23)C1=O | n | n | n | n | x | n
COc1ccc(S(=O)(=O)N2CCc3ccccc32)cc1C(=O)NCCc1ccccn1 | n | n | n | n | n | n
CCOC(=O)c1cc(C)n(CC2CCC(C(=O)Nc3ccc(C(C)=O)cc3)CC2)c1C (stereo not given) | 12µM | 10µM | u | n | x | x
Cc1cnc(C)c(-c2cc(F)cc3c2OC(CNC(=O)Cc2c(C)noc2C)C3)n1 (stereo not given) | u | u | x | x | x | n
COc1ccc(OC)c(/C=C/C(=O)N(C)CC(=O)Nc2ccc(C)cc2)c1 | 6.51µM | 10.3µM | n | n | n | n
Nc1sc2c(c1C(=O)NCCc1ccccc1)CCCC2 | u | 15µM | x | x | x | x
CC1CCCCN1S(=O)(=O)c1ccc2[nH]c(=O)cc(C(=O)NCCc3ccc(Cl)cc3)c2c1 (stereo not given) | u | u | u | n | x | x
CCOC(=O)C1=C(N)n2c(s/c(=C\c3ccco3)c2=O)=C(C(=O)OCC)C1c1ccco1 (stereo not given) | 5.6µM | 5µM | n | n | n | n
COc1ccc(C(=O)N2CCC(C(=O)Nc3ccc(Cl)cc3)CC2)cc1 | 5.8µM | u | n | n | n | u
O=C(Nc1ccc(Cl)cc1F)c1cnc2sc(N3CCOCC3)nn2c1=O | n | n | n | n | n | n
CCN(C(=O)Cc1ccccc1OC)c1nnc(-c2ccncc2)s1 | u | 15µM | n | n | n | n

Screening data from PubChem.
